# Data published in the antibiotic and cytotoxicity screens of Wong et al. (2023).
# Among all 39,000 compounds or so, about 3,300 (8.5%) were called active. This excerpt belongs to a sample that is enriched for actives.
# Tested on: HepG2
# Experiment: cytotoxicity call (relative viability < 0.9)
# Conditions: 10 µM
row,Structure (SMILES),cytotoxicity call
1,CC(C)(C)[S@@](=O)N1Cc2cc(C(=O)N3CCc4ccccc4C3)nc(-c3cccc(-c4cncnc4)c3)c2[C@H]1CCO,inactive
2,NCCN1C(=O)c2[nH]nc(-c3ccccc3)c2[C@H]1c1ccccc1,active
3,C[C@@H]1CN([C@H](C)CO)C(=O)c2cccc(NC(=O)c3cnccn3)c2O[C@H]1CN(C)Cc1ccccc1,active
4,C[C@@H]1CN([C@@H](C)CO)C(=O)c2cc(NC(=O)Nc3ccccc3)ccc2O[C@@H]1CN(C)S(C)(=O)=O,inactive
5,COCC(=O)N(C)C[C@H]1Oc2cc(C#CCC3CCCC3)ccc2S(=O)(=O)N([C@H](C)CO)C[C@H]1C,inactive
6,C[C@@H]1CN([C@@H](C)CO)C(=O)c2cc(NC(=O)C3CCCCC3)ccc2O[C@@H](C)CCCCO[C@@H]1CN(C)Cc1ccccc1,inactive
7,C[C@H]1CN([C@@H](C)CO)C(=O)c2cc(C#CCN(C)C)cnc2O[C@H]1CN(C)S(=O)(=O)c1ccccc1,inactive
8,CO[C@H]1CN(C)C(=O)c2cc(NS(C)(=O)=O)ccc2OC[C@H](C)N(C(=O)C2CCCCC2)C[C@@H]1C,inactive
9,C[C@@H]1CN([C@@H](C)CO)C(=O)c2cccc(NC(=O)Nc3ccc4c(c3)OCO4)c2O[C@@H]1CN(C)Cc1ccc(Cl)c(Cl)c1,inactive
10,Cc1ccc(S(=O)(=O)N[C@@H]2CC[C@@H](CC(=O)NCc3ccc(Cl)c(Cl)c3)O[C@@H]2CO)cc1,inactive
11,CO[C@H]1CN(C)C(=O)c2cc(NC(=O)C3CC3)ccc2OC[C@H](C)N(C(=O)Cc2ccccn2)C[C@H]1C,inactive
12,C[C@@H]1CN([C@@H](C)CO)C(=O)Cc2cc(NC(=O)Cc3cn(C)c4ccccc34)ccc2O[C@@H]1CN(C)C(=O)Nc1ccc(C(F)(F)F)cc1,inactive
13,c1ccc2nc(-c3cn[nH]c3)ccc2c1,inactive
14,CO[C@H]1C[C@H](O[C@@H]2/C(C)=C/C[C@@H]3C[C@@H](C[C@]4(CC[C@H](C)[C@@H](C5CCCCC5)O4)O3)OC(=O)[C@@H]3C=C(C)/C(=N/O)[C@H]4OC/C(=C\C=C\[C@@H]2C)[C@]43O)O[C@@H](C)[C@@H]1O,active
15,C[C@@H]1CCCCO[C@@H](CN(C)Cc2ccc(Cl)c(Cl)c2)[C@H](C)CN([C@@H](C)CO)C(=O)c2cc(NS(=O)(=O)c3ccccc3)ccc2O1,active
16,C[C@H]1CN([C@@H](C)CO)C(=O)c2cccc(NC(=O)Nc3cccc4ccccc34)c2O[C@H]1CN(C)Cc1ccc(-c2ccccc2)cc1,inactive
17,COc1ccc(S(=O)(=O)N(C)C[C@@H]2Oc3c(NC(=O)Nc4c(C)noc4C)cccc3C(=O)N([C@H](C)CO)C[C@H]2C)cc1,inactive
18,Cc1ccc(S(=O)(=O)N2C[C@@H](O)COC[C@@H]3O[C@@H](CC(=O)NCc4ccc5c(c4)OCO5)CC[C@H]32)cc1,inactive
19,OC[C@@H]1CC[C@@H]2O[C@H](CCc3ccc(C#Cc4ccccc4)cc3)[C@H](n3cc(-c4ccccc4)nn3)C[C@@H]2O1,inactive

row,Structure (SMILES),cytotoxicity call
1,C[C@H](CO)N1C[C@H](C)[C@H](CN(C)Cc2ccccc2)Oc2ncc(-c3cccc(C(F)(F)F)c3)cc2C1=O,inactive
2,CC(C)NC(=O)N(C)C[C@@H]1Oc2c(NS(=O)(=O)c3cccs3)cccc2C(=O)N([C@@H](C)CO)C[C@@H]1C,inactive
3,c1ccc(-c2cc(-c3ccccc3)n(-c3ccccc3)n2)cc1,inactive
4,C[C@H](CO)N1C[C@H](C)[C@H](CN(C)C(=O)Nc2ccc3c(c2)OCO3)Oc2c(NC(=O)C3CCOCC3)cccc2C1=O,inactive
5,C=C1C[C@@]23CC[C@@H]4[C@@](C)(CCC[C@@]4(C)C(=O)OC)[C@H]2CC[C@@H]1C3,inactive
6,CO[C@H](CN(C)S(=O)(=O)c1cn(C)cn1)[C@@H](C)CN(C(=O)Nc1ccc(C(F)(F)F)cc1)[C@@H](C)CO,inactive
7,Cc1ccc(F)c(S(=O)(=O)N2[C@@H]3CC[C@@H](C3)[C@H]2c2nc3cccc(OCc4ccc(F)cc4)c3[nH]2)c1,active
8,NC(=O)[C@@H]1[C@H]2C(=O)O[C@H](c3ccccc3)[C@H](c3ccccc3)N2[C@H](c2ccc(OCCO)cc2)[C@@]12C(=O)Nc1ccc(C#CC3=CCCCC3)cc12,inactive
9,C[C@@H]1CCCCO[C@H](CN(C)C(=O)Nc2ccccc2)[C@H](C)CN([C@H](C)CO)C(=O)c2cc(NC(=O)Nc3ccc(C(F)(F)F)cc3)ccc2O1,active
10,O=C1c2ccccc2-c2nc(-c3ccccc3)cc3cccc1c23,inactive
11,COc1cccc(S(=O)(=O)N(C)C[C@H]2OCc3cnnn3CCCC(=O)N([C@@H](C)CO)C[C@H]2C)c1,inactive
12,CC(C)CC#Cc1ccc2c(c1)O[C@@H](CN(C)Cc1cncnc1)[C@@H](C)CN([C@H](C)CO)S2(=O)=O,inactive
13,COc1ccc(NC(=O)Nc2ccc3c(c2)C(=O)N([C@H](C)CO)C[C@@H](C)[C@H](CN(C)Cc2ccc4c(c2)OCO4)OCCCC[C@@H](C)O3)cc1,inactive
14,C[C@H]1CN([C@@H](C)CO)S(=O)(=O)c2ccc(-c3ccncc3)cc2O[C@@H]1CN(C)Cc1ccc(Oc2ccccc2)cc1,inactive
15,COC(=O)[C@@H](NC(=O)Cn1cc(COc2ccccc2/C=C(C)/C=C/C(=O)NO)nn1)c1ccccc1,active
16,C[C@@H]1CN([C@@H](C)CO)C(=O)c2cccc(NS(C)(=O)=O)c2O[C@@H]1CN(C)C(=O)Nc1ccc(F)cc1,inactive
17,COc1ccc(NC(=O)N(C)C[C@H]2Oc3c(NC(=O)c4ccc(-c5nccs5)cc4)cccc3C(=O)N([C@H](C)CO)C[C@H]2C)cc1,inactive
18,COc1ccc(NC(=O)N(C)C[C@H]2OCCCC[C@H](C)Oc3ccc(NC(=O)Nc4ccccc4)cc3C(=O)N([C@H](C)CO)C[C@@H]2C)cc1,inactive
19,COc1ccccc1S(=O)(=O)N[C@H]1C=C[C@H](CC(=O)N2CCN(C)CC2)O[C@H]1CO,inactive

row,Structure (SMILES),cytotoxicity call
1,C[C@@H]1CN([C@@H](C)CO)C(=O)Cc2cc(NC(=O)NC3CCCCC3)ccc2O[C@H]1CN(C)S(C)(=O)=O,active
2,C[C@@H]1CC[C@@]2(OC1)O[C@H]1C[C@H]3[C@H]4C[C@@H](O)[C@H]5C[C@@H](O[C@@H]6O[C@H](CO)[C@H](O[C@@H]7O[C@H](CO)[C@@H](O)[C@H](O[C@@H]8OC[C@@H](O)[C@H](O)[C@H]8O)[C@H]7O[C@@H]7O[C@H](CO)[C@@H](O[C@@H]8O[C@H](CO)[C@@H](O)[C@H](O)[C@H]8O)[C@H](O)[C@H]7O)[C@H](O)[C@H]6O)[C@H](O)C[C@]5(C)[C@@H]4CC[C@]3(C)[C@H]1[C@@H]2C,active
3,COc1cccc(NC(=O)N(C)C[C@@H]2Oc3cc(C#CC4(O)CCCC4)ccc3S(=O)(=O)N([C@H](C)CO)C[C@@H]2C)c1,inactive
4,C[C@@H]1CN([C@H](C)CO)C(=O)c2cc(NC(=O)c3ccncc3)ccc2O[C@H]1CN(C)Cc1ccc(C(=O)O)cc1,inactive
5,C[C@H]1CN([C@@H](C)CO)C(=O)c2cc(NC(=O)c3ccncc3)ccc2O[C@H]1CN(C)S(=O)(=O)c1cccs1,inactive
6,C[C@@H]1CN([C@@H](C)CO)C(=O)c2cccc(NC(=O)Nc3ccc(C(F)(F)F)cc3)c2O[C@@H]1CN(C)Cc1ccc(C(F)(F)F)cc1,inactive
7,CC(C)CC#Cc1ccc2c(c1)O[C@@H](CN(C)C(=O)C1CCOCC1)[C@@H](C)CN([C@H](C)CO)S2(=O)=O,inactive
8,COc1ccc(S(=O)(=O)Nc2ccc3c(c2)C(=O)N([C@H](C)CO)C[C@@H](C)[C@@H](CN(C)S(=O)(=O)c2ccc(Cl)cc2)OCCCC[C@H](C)O3)cc1,inactive
9,C[C@@H]1CN([C@H](C)CO)C(=O)c2cc(NC(=O)C3CC3)ccc2O[C@@H]1CN(C)Cc1ccc2c(c1)OCO2,inactive
10,Cc1ccc(S(=O)(=O)N(C)C[C@H]2OCCCC[C@H](C)Oc3ccc(NC(=O)Cc4ccccc4)cc3C(=O)N([C@@H](C)CO)C[C@H]2C)cc1,inactive
11,C[C@H]1CN([C@@H](C)CO)C(=O)c2cccc(NS(=O)(=O)c3ccc(F)cc3)c2O[C@H]1CN(C)Cc1ccncc1,inactive
12,C[C@@H]1CN([C@H](C)CO)C(=O)c2cc(NC(=O)CCN3CCOCC3)ccc2O[C@H]1CN(C)S(=O)(=O)c1ccc(F)cc1,inactive
13,C[C@@H]1CN([C@@H](C)CO)C(=O)Cc2cc(NC(=O)CCN3CCOCC3)ccc2O[C@H]1CN(C)C(=O)Nc1ccc2c(c1)OCO2,inactive
14,C[C@H](CO)N1C[C@H](C)[C@H](CN(C)Cc2ccc3c(c2)OCO3)OCCCC[C@H](C)Oc2ccc(NC(=O)NC3CCCCC3)cc2C1=O,active
15,COc1ccc(NC(=O)Nc2ccc3c(c2)C(=O)N([C@@H](C)CO)C[C@@H](C)[C@H](CN(C)Cc2ccc(Cl)c(Cl)c2)O3)cc1,inactive
16,C[C@@H]1O[C@@H](O[C@H]2[C@H](O[C@H]3[C@H](O)[C@@H](O[C@@H]4O[C@H](CO)[C@@H](O)[C@H](O)[C@H]4O)[C@H](O[C@H]4CC[C@]5(C)[C@H]6CC[C@]78OC[C@@]9(CCC(C)(C)C[C@@H]97)[C@H](O)C[C@@]8(C)[C@]6(C)CC[C@H]5C4(C)C)O[C@@H]3C(=O)O)O[C@H](CO)[C@H](O)[C@@H]2O)[C@H](O)[C@H](O)[C@H]1O,active
17,O=c1nc[nH]c2ccccc12,inactive
18,OC[C@H]1CC[C@@H]2O[C@H](CCc3ccc(C#Cc4ccccc4)cc3)[C@@H](n3cc(-c4ccccc4)nn3)C[C@@H]2O1,active
